Holding throughout (conditions): mRNA level, 48 h; actives raise or lower the signal
Read-out in test [1]: Cytochrome P450 (CYP24A1), CYP24A1 (gene 1591)
Nature of the test: LTEA_HepaRG_CYP24A1: Life Technologies and Expression Analysis (LTEA) Assay for Cytochrome P450 (CYP24A1) using HepaRG (AID 2283478). The procedure, abridged:
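HepaRG, 48 h chemical exposure, 8-pt half-log CRC from 100 uM, 0.5% DMSO vehicle, duplicates. Endpoint: CYP24A1 mRNA by Fluidigm TaqMan qRT-PCR, normalized ACTB/GAPDH/POLR2A; gain/loss fit vs DMSO.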

Read-out in test [2]: Cytochrome P450 (CYP1A2), CYP1A2 (gene 1544)
Nature of the test: LTEA_HepaRG_CYP1A2: Life Technologies and Expression Analysis (LTEA) Assay for Cytochrome P450 (CYP1A2) using HepaRG (AID 2283479). In outline: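 CYP1A2 transcript induction or loss, quantified by Fluidigm qRT-PCR against three housekeeping genes, was fitted bidirectionally against 0.5% DMSO controls. Human HepaRG cells received eight half-log concentrations from 100 uM over 48 h.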

Read-out in test [3]: cysteine-aspartic acid protease (CASP8), CASP8 (gene 841)
Briefly: LTEA_HepaRG_CASP8: Life Technologies and Expression Analysis (LTEA) Assay for cysteine-aspartic acid protease (CASP8) using HepaRG (AID 2283480). The procedure, abridged: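 HepaRG, 48 h exposure, duplicate wells; 8 conc, half-log from 100 uM, 0.5% DMSO. Serum-free induction medium. CASP8 mRNA by TaqMan qRT-PCR, norm. ACTB/GAPDH/POLR2A; gain/loss fitted vs DMSO.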

Read-out in test [4]: Cytochrome P450 (CYP2B6), CYP2B6 (gene 1555)
Nature of the test: LTEA_HepaRG_CYP2B6: Life Technologies and Expression Analysis (LTEA) Assay for Cytochrome P450 (CYP2B6) using HepaRG (AID 2283481). In outline:
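HepaRG cells plated 48 h, switched to serum-free induction medium, then dosed 48 h (8 points, half-log from 100 uM, 0.5% DMSO). RNA isolated; CYP2B6 expression measured by qRT-PCR; gain or loss fitted relative to DMSO.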

Read-out in test [5]: Cytochrome P450 2C19 (Homo sapiens) (UniProt P33261)
Nature of the test: LTEA_HepaRG_CYP2C19: Life Technologies and Expression Analysis (LTEA) Assay for CYP2C19 using HepaRG (AID 2283482). In outline: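 Transcript levels of CYP2C19 were quantified by qRT-PCR after HepaRG cells were treated for 48 hours with test chemicals up to 100 uM (eight half-log concentrations, 0.5% DMSO vehicle). Gain or loss of signal was fitted relative to DMSO.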

Read-out in the next test: CYP2C8 (gene 1558)
Nature of the test: LTEA_HepaRG_CYP2C8: Life Technologies and Expression Analysis (LTEA) Assay for CYP2C8 using HepaRG (AID 2283483). In outline:
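CYP2C8 mRNA induction or loss, by qRT-PCR normalized to ACTB/GAPDH/POLR2A, is read in HepaRG cells after 48 h treatment. Concentrations run from 100 uM down in half-log dilutions, with 0.5% DMSO as vehicle and baseline.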

Read-out in a further test: CYP2C9 (gene 1559)
Nature of the test: LTEA_HepaRG_CYP2C9: Life Technologies and Expression Analysis (LTEA) Assay for CYP2C9 using HepaRG (AID 2283484). In outline:
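Cells plated 48 h, switched to serum-free induction medium, then treated in duplicate for 48 h at eight concentrations (max 100 uM, 0.5% DMSO). RNA then analysed by qRT-PCR for CYP2C9; curves fitted in both directions relative to DMSO.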

Read-out in the next test: CYP2E1 (gene 1571)
Nature of the test: LTEA_HepaRG_CYP2E1: Life Technologies and Expression Analysis (LTEA) Assay for CYP2E1 using HepaRG (AID 2283485). In outline: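 HepaRG cells, plated 48 h, then exposed 48 h in serum-free induction medium to eight half-log concentrations from 100 uM in 0.5% DMSO, duplicate. CYP2E1 mRNA by qRT-PCR, normalized to ACTB/GAPDH/POLR2A; bidirectional fit versus DMSO.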

Read-out in a further test: CYP4A11 (gene 1579)
Nature of the test: LTEA_HepaRG_CYP4A11: Life Technologies and Expression Analysis (LTEA) Assay for CYP4A11 using HepaRG (AID 2283486). The procedure, abridged:
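HepaRG, 48 h chem exposure, 8 conc (100 uM top, half-log), 0.5% DMSO vehicle; qRT-PCR readout, housekeeping-gene normalized; bidirectional curve fit vs DMSO baseline.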

Read-out in test [6]: DNA damage-inducible transcript 3 (DDIT3), DDIT3 (gene 1649)
Nature of the test: LTEA_HepaRG_DDIT3: Life Technologies and Expression Analysis (LTEA) Assay for DNA damage-inducible transcript 3 (DDIT3) using HepaRG (AID 2283488). The procedure, abridged:
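HepaRG cells, 48 h after plating, exposed 48 h in serum-free induction medium to 8 half-log concentrations up to 100 uM in 0.5% DMSO, in duplicate. DDIT3 mRNA measured by TaqMan qRT-PCR, normalized to ACTB, GAPDH and POLR2A. Fitted bidirectionally against DMSO.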

Read-out in test [7]: Pro-epidermal growth factor (Homo sapiens) (UniProt P01133)
Nature of the test: LTEA_HepaRG_EGF: Life Technologies and Expression Analysis (LTEA) Assay for Epidermal growth factor (EGF) using HepaRG (AID 2283489). In outline: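 HepaRG, 48 h dosing, 100 uM top, half-log x8, 0.5% DMSO. Readout: TaqMan qRT-PCR (Fluidigm array), housekeeping-normalized. Gain or loss of signal fit vs DMSO.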

Read-out in test [8]: Early growth response protein 1 (EGR1) transcription factor, EGR1 (gene 1958)
Briefly: LTEA_HepaRG_EGR1: Life Technologies and Expression Analysis (LTEA) Assay for Early growth response protein 1 (EGR1) transcription factor using HepaRG (AID 2283490). In outline:
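Read-out is EGR1 mRNA level by qRT-PCR, normalized to three housekeeping genes and analysed for gain or loss of signal against 0.5% DMSO. Source cells: human HepaRG, treated 48 h at up to 100 uM in half-log dilutions.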

Read-out in test [9]: Ezrin (EZR), EZR (gene 7430)
Nature of the test: LTEA_HepaRG_EZR: Life Technologies and Expression Analysis (LTEA) Assay for Ezrin (EZR) using HepaRG (AID 2283491). The procedure, abridged: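 Gain or loss of EZR mRNA is scored relative to 0.5% DMSO in human HepaRG cultures treated 48 h with test chemicals in duplicate, eight half-log concentrations from 100 uM.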

Read-out in test [10]: Cytochrome P450 3A7 (Homo sapiens) (UniProt P24462)
Briefly: LTEA_HepaRG_CYP3A7: Life Technologies and Expression Analysis (LTEA) Assay for CYP3A7 using HepaRG (AID 2283492). The procedure, abridged:
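Human HepaRG liver cells, 48 h post-plating, switched to serum-free induction medium and exposed in duplicate for 48 h. Dosing: 100 uM top, half-log dilutions, 8 points, 0.5% DMSO vehicle. Read-out: CYP3A7 mRNA, gain or loss fitted against DMSO baseline.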

Read-out in another test: CYP3A5 (gene 1577)
Briefly: LTEA_HepaRG_CYP3A5: Life Technologies and Expression Analysis (LTEA) Assay for CYP3A5 using HepaRG (AID 2283493). In outline: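 HepaRG cells, plated 48 h then in serum-free induction medium, dosed in duplicate for 48 h with eight half-log concentrations up to 100 uM in 0.5% DMSO. Gene mRNA by Fluidigm TaqMan qRT-PCR, normalized to ACTB, GAPDH, POLR2A.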

Read-out in test [11]: Fatty Acid-Binding Protein 1 (FABP1), FABP1 (gene 2168)
Nature of the test: LTEA_HepaRG_FABP1: Life Technologies and Expression Analysis (LTEA) Assay for Fatty Acid-Binding Protein 1 (FABP1) using HepaRG (AID 2283494). In outline:
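HepaRG, 48 h post-plating switched to serum-free induction medium, then dosed 48 h (duplicate, 8 pts, ≤100 uM, 0.5% DMSO). RNA → Fluidigm TaqMan qRT-PCR, FABP1 normed to ACTB/GAPDH/POLR2A. Bidirectional curve fit vs DMSO.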

Read-out in test [12]: Cytochrome P450 7A1 (Homo sapiens) (UniProt P22680)
Briefly: LTEA_HepaRG_CYP7A1: Life Technologies and Expression Analysis (LTEA) Assay for Cytochrome P450 7A1 (CYP7A1) using HepaRG (AID 2283496). The procedure, abridged:
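HepaRG cells plated 48 h, then switched to serum-free induction medium and exposed in duplicate for 48 h to 8-point half-log series from 100 uM in 0.5% DMSO. CYP7A1 mRNA by qRT-PCR (TaqMan), normalized to ACTB/GAPDH/POLR2A; bidirectional fit versus DMSO.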

Read-out in test [13]: Glutathione S-Transferase (GSTA2), GSTA2 (gene 2939)
Nature of the test: LTEA_HepaRG_GSTA2: Life Technologies and Expression Analysis (LTEA) Assay for Glutathione S-Transferase (GSTA2) using HepaRG (AID 2283497). In outline: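 HepaRG, 48 h dosing, 8-pt half-log CRC from 100 uM, 0.5% DMSO vehicle, n=2; RNA → Fluidigm TaqMan qRT-PCR; GSTA2 vs ACTB/GAPDH/POLR2A; gain/loss fit vs DMSO.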

Read-out in test [14]: Cytochrome P450 4A22 (Homo sapiens) (UniProt Q5TCH4)
Nature of the test: LTEA_HepaRG_CYP4A22: Life Technologies and Expression Analysis (LTEA) Assay for Cytochrome P450 4A22 (CYP4A22) using HepaRG (AID 2283495). In outline:
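Readout is CYP4A22 transcript induction or loss, quantified by qRT-PCR and normalized to ACTB, GAPDH and POLR2A. Human HepaRG cells receive test chemicals for 48 h at eight half-log concentrations from 100 uM in 0.5% DMSO.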

The source made the active and inactive calls. How the source made its calls: active means hit-call score of the fitted dose curve at least 0.9, where 1 is the maximum; inactive means score below 0.9.

The AC50 is the midpoint of the concentration-response curve, whichever way the signal moves.

Sequence of Cytochrome P450 3A7 (Homo sapiens) (P24462 whole entry, looked up): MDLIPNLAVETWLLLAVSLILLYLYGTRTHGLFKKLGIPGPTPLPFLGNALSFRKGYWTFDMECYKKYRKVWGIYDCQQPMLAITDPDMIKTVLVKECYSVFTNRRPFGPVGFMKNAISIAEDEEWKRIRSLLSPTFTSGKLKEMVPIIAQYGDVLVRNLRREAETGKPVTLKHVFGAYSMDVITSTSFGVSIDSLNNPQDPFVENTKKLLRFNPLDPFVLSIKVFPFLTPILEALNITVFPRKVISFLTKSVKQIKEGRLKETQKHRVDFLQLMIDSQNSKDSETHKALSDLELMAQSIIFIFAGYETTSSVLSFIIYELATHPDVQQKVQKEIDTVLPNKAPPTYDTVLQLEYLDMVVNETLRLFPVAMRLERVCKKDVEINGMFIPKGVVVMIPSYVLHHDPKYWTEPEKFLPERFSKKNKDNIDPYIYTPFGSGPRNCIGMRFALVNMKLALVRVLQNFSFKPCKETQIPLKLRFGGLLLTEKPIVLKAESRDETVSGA
Sequence of Cytochrome P450 2C19 (Homo sapiens) (P33261 whole entry, looked up): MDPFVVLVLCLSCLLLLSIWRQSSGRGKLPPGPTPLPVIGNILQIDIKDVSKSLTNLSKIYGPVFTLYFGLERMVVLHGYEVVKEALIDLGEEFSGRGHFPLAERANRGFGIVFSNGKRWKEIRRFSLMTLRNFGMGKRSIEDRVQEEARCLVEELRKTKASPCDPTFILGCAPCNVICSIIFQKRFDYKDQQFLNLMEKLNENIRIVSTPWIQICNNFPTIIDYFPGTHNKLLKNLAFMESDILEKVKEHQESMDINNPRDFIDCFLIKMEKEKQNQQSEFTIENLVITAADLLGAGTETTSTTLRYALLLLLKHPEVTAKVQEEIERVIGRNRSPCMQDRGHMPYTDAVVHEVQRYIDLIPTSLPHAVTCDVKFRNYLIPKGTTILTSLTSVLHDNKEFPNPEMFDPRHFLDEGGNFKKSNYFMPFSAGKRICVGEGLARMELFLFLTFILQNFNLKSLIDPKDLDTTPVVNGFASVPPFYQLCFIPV

`CCCC(CCC)C(=O)O`: the compound was classed as inactive (in test [1]; in [2]; in test [3]; in [4]; in test [5]; with CYP2C8 (gene 1558)). Further, the compound was classed as inactive (with CYP2C9 (gene 1559); with CYP2E1 (gene 1571); with CYP4A11 (gene 1579); in test [6]; in [7]; in test [8]). Further, the call (in [9]; in [10]; with CYP3A5 (gene 1577); in [11]; in test [12]; in test [13]) was inactive.

Regarding `Nc1ccn([C@@H]2O[C@H](CO)[C@@H](O)[C@@H]2O)c(=O)n1`, the result (in [1]; in test [2]; in test [3]; in test [4]; with CYP2C8 (gene 1558); with CYP2C9 (gene 1559)) was inactive. Besides, the outcome (in the test with CYP2E1 (gene 1571); with CYP4A11 (gene 1579); in test [6]; in [7]; in test [8]; in test [9]) was inactive. Moreover, the call (in [10]; with CYP3A5 (gene 1577); in [11]; in test [14]; in test [12]; in test [13]) was inactive.

For the compound `Cc1nc(-c2ccccn2)ncc1C(=O)Nn1cc(C)c2cc(F)ccc21`, the compound was classed as inactive (in [1]; in test [2]; in test [3]; with CYP2C8 (gene 1558); in test [7]; in test [8]). The call (in test [9]; with CYP3A5 (gene 1577); in test [12]) was inactive. The AC50 in [4] was 168 nM (active); in test [5], 1.02 µM (active); with CYP2C9 (gene 1559), 75.6 µM (active); with CYP2E1 (gene 1571), 24.3 µM (active); with CYP4A11 (gene 1579), 59.4 µM (active); in test [10] it was 945 nM (active). In addition, the values for the AC50 in test [11] and in [13] were 6.97 µM (active) and 65.5 µM (active), respectively.
